Source: PubChem BioAssay
Values without a mark were called inactive. Where a call stands in place of a potency, no number is given. For some assays here: Potency and affinity values are given separately. Active and inactive are the calls of the source. Unless noted, the rule behind the calls is not given here.

What was measured:
[1] = antimalarial activity against Dd2 strain (AID 2302;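 active = growth inhibition above 50% at the single 2 µM test dose, taken to imply half-maximal potency below 2 µM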); settings: P. falciparum Dd2 in RBCs, LDH growth readout, 72 h; at 2 µM; active compounds read high
[2] = HepG2 cytotoxicity, primary screen, cytotoxicity control for P. falciparum antimalarial project, cell-based, ATP luminescence (AID 2303;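 active = inhibition above 50%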); settings: HepG2 viability, 24-48 h, at 10 µM, active compounds read high
[3] = biological target: L-lactate dehydrogenase (Plasmodium falciparum (isolate CDC / Honduras)) (UniProt Q27743); assay: PfLDH activity inhibition – cell lysate, 3D7 strain, counter-screen for P. falciparum growth inhibition project (AID 2304); settings: P. falciparum 3D7 crude extract, LDH APAD/NBT absorbance; at 2 µM; active compounds read high
Chain of L-lactate dehydrogenase (Plasmodium falciparum (isolate CDC / Honduras)) (Q27743 whole entry, looked up): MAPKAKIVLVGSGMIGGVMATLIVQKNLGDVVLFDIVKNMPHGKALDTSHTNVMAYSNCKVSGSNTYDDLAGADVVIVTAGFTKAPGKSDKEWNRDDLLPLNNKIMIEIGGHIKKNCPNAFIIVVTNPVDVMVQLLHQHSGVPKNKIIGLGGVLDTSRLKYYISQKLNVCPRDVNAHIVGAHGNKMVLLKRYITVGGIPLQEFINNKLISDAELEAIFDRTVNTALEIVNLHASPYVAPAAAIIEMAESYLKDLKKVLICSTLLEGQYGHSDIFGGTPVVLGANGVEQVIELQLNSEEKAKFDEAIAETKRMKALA

[4] = inhibition of 3D7 malaria parasite growth – strain 3D7 (AID 2306); settings: P. falciparum 3D7 erythrocytic growth, LDH absorbance, 72 h; at 2 µM; active compounds read high
[5] = biological target: Calcium-dependent protein kinase 1 (Plasmodium falciparum (isolate 3D7)) (UniProt P62344); assay: PfCDPK1 kinase inhibitors, biochemical, TCAMS library (AID 1159585; cut-off not given, nearly all actives have IC50 up to about 0.98 µM;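 note: inhibitors leave more ATP so luminescence rises with inhibition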); settings: recombinant PfCDPK1, Kinase-Glo ATP depletion luminescence
Chain of Calcium-dependent protein kinase 1 (Plasmodium falciparum (isolate 3D7)) (P62344 whole entry, looked up): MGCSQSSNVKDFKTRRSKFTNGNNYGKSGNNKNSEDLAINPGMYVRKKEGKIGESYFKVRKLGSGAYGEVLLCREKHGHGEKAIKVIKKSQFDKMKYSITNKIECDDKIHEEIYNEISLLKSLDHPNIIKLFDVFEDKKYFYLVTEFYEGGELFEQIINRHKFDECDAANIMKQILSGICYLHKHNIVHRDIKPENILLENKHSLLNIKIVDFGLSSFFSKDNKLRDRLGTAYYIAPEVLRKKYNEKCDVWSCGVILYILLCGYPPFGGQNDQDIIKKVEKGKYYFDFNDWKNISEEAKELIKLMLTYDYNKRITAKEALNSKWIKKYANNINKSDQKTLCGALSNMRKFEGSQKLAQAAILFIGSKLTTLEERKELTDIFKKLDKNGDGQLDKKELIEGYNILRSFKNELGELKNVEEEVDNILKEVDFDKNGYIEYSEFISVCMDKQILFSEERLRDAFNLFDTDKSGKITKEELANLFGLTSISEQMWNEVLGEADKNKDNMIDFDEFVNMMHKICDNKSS

[6] = biological target: Plasmodium falciparum protein kinase 6 (PK6, PF3D7_1337100) (UniProt Q8IDW1); assay: PfPK6 kinase inhibitors, biochemical, TCAMS library (AID 1159586); settings: recombinant PfPK6, Kinase-Glo ATP depletion luminescence
Chain of Plasmodium falciparum protein kinase 6 (PK6, PF3D7_1337100) (Q8IDW1 1-305): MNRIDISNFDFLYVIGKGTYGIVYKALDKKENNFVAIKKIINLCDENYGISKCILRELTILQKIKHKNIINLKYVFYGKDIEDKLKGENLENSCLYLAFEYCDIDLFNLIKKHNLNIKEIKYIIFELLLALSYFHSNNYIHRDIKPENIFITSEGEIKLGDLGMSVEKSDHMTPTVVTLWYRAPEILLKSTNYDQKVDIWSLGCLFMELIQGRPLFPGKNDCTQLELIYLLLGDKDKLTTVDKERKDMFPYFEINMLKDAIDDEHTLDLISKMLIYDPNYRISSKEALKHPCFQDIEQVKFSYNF

[7] = biological target: Protein kinase 7 (PK7), Plasmodium falciparum 3D7 (PF3D7_0213400) (UniProt Q7YTF7); assay: inhibition of Plasmodium PK7 catalytic activity – biochemical, TCAMS antimalarial set, Kinase-Glo luminescence (AID 1159587); settings: recombinant PfPK7, Kinase-Glo ATP depletion luminescence
Chain of Protein kinase 7 (PK7), Plasmodium falciparum 3D7 (PF3D7_0213400) (Q7YTF7 1-343): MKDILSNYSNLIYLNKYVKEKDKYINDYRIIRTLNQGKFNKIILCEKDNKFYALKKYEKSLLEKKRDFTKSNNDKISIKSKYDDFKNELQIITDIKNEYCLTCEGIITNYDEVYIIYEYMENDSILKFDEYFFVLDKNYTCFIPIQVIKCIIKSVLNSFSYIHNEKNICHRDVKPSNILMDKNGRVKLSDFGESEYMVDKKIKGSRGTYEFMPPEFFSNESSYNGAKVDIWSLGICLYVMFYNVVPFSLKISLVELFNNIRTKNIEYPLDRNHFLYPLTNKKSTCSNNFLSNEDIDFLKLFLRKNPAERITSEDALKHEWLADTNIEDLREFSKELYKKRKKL

[8] = biological target: Calcium-dependent protein kinase 4 (Plasmodium falciparum (isolate 3D7)) (UniProt Q8IBS5); assay: PfCDPK4 kinase inhibitors, biochemical, TCAMS library (AID 1159588; cut-off not given, nearly all actives have IC50 up to about 0.91 µM); settings: recombinant PfCDPK4, Kinase-Glo ATP depletion luminescence
Chain of Calcium-dependent protein kinase 4 (Plasmodium falciparum (isolate 3D7)) (Q8IBS5 whole entry, looked up): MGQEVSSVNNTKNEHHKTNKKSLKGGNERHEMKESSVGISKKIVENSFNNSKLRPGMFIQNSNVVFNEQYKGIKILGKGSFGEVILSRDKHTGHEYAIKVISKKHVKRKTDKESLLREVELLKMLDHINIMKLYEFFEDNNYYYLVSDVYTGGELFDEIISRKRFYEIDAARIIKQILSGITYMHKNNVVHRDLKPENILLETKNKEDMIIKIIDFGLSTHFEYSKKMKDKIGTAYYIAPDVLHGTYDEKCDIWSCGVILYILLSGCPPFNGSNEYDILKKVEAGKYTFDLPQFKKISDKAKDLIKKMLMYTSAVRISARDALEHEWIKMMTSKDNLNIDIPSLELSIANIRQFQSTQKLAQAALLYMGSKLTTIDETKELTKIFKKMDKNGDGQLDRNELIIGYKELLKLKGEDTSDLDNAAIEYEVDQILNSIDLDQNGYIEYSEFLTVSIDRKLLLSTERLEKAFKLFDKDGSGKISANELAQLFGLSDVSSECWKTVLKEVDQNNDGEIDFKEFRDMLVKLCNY

SMILES | growth inhibition [1] | inhibition [2] | inhibition [3] [%] | growth inhibition [4] | outcome [5] | outcome [6] | outcome [7] | outcome [8]
N#Cc1ccc2c(c1)CCN(CCC1CCC(NC(=O)/C=C/c3c[nH]c4c(Br)cccc34)CC1)CC2 (stereo not given) | 65% (active) | 32% | 0 | 101% (active) | inactive | inactive | inactive | inactive
COc1ccc(-c2ccc(NC(=O)c3cccc(C#N)c3)cc2)cc1CN1CCCN(C)CC1 | 70% (active) | 26% | 6 | 102% (active) | inactive | inactive | inactive | inactive
N#Cc1ccc(-c2ccc(C(=O)NCCCCN3CCC(c4ccncc4)CC3)cc2)cc1 | 16% | 34% | -3 | 94% (active) | inactive | inactive | inactive | inactive
CN(Cc1c(Cl)cnn1C)S(=O)(=O)c1ccc2ccccc2c1 | 36% | 7% | -2 | 94% (active) | inactive | inactive | inactive | inactive
CS(=O)(=O)c1ccc(-c2cc(C(F)(F)F)nc(N[C@@H]3CCCC[C@H]3OCc3ccccc3)n2)cc1 | 99% (active) | 8% | 5 | 100% (active) | inactive | inactive | inactive | inactive
N#Cc1cccc(NC(=O)Nc2cccc(-c3cccc(-c4nc5ccc(C(F)(F)F)cc5[nH]4)c3)c2)c1 | 99% (active) | 74% (active) | 5 | 100% (active) | inactive | inactive | inactive | inactive
O=C(CCc1cccc(O)c1)NCC(NCCCNc1cc(=O)c2ccccc2[nH]1)c1cc(Br)cc(Br)c1 (stereo not given) | 37% | -6% | -4 | 86% (active) | inactive | inactive | inactive | inactive
CC(C)[C@H]1CC[C@H](C)C[C@@H]1OC(=O)N[C@@H](Cc1ccc(O)cc1)C(=O)NC1CCN(Cc2ccc(OCCCN(C)C)cc2)C1 (stereo not given in full) | 64% (active) | 27% | 4 | 99% (active) | inactive | inactive | inactive | inactive
CCCc1cc(C)ccc1OCCCON1C(NC(=O)OCC)=NC(NC(=O)OCC)=NC1(C)C | 97% (active) | 62% (active) | 0 | 95% (active) | inactive | inactive | inactive | inactive
O=C(Nc1ccc2c(c1)CCN2C1CCN(Cc2ccc(C(F)(F)F)cc2F)C1)c1ccco1 (stereo not given) | 94% (active) | 9% | 1 | 91% (active) | inactive | inactive | inactive | inactive
Clc1cc(Cl)c2cc(CNCCCNc3ccc4ccccc4n3)[nH]c2c1 | 54% (active) | 98% (active) | 3 | 99% (active) | inactive | inactive | inactive | inactive
CCOc1ccc2nc(C)cc(NN=Cc3ccccc3F)c2c1 | 99% (active) | 0% | -3 | 101% (active) | inactive | inactive | inactive | inactive
CCOC(=O)N1CCN(CCCNc2c3ccc(Cl)cc3nc3ccc(OC)cc23)CC1 | 100% (active) | 52% (active) | 3 | 101% (active) | inactive | inactive | inactive | inactive
COc1cc(Cc2cnc(N)nc2N)cc(OCCNC(=O)OCc2ccccc2)c1OC | -3% | 6% | 4 | 93% (active) | inactive | inactive | inactive | inactive
c1cc(CN2CCN(CCN3CCOCC3)CC2)cc(-c2csc(-c3nc4ccccc4[nH]3)c2)c1 | 99% (active) | 27% | -8 | 100% (active) | inactive | inactive | inactive | inactive
COc1cccc(C(=O)NCc2cccs2)c1OCc1ccccc1 | -1% | -12% | 5 | 96% (active) | inactive | inactive | inactive | inactive
CCNc1cc(C(=O)N[C@@H](Cc2ccccc2)[C@H](O)CNC(C)C)cc(N2CC(c3ccccc3)CCS2(=O)=O)c1 (stereo not given in full) | 99% (active) | 0% | -1 | 98% (active) | inactive | inactive | inactive | inactive
O=S(=O)(NCCN1CCCC1)c1ccc(-c2cccc(CNCCc3cccs3)c2)cc1 | 30% | 41% | -1 | 95% (active) | inactive | inactive | inactive | inactive
Cc1cc(N[C@@H](C)C(=O)Nc2ccccc2)nc(NCCc2ccc(F)cc2)n1 | 43% | 33% | -2 | 100% (active) | inactive | inactive | inactive | inactive
Cc1[nH]c(C)c(-c2ccc(-c3ccc(OCC(F)(F)F)cc3)nc2)c(=O)c1Cl | 96% (active) | 3% | 4 | 94% (active) | inactive | inactive | inactive | inactive

SMILES | growth inhibition [1] | inhibition [2] | inhibition [3] [%] | growth inhibition [4] | outcome [5] | outcome [6] | outcome [7] | outcome [8]
N=C(N)CCN(Cc1ccccc1)c1ccc(Cl)cc1 | 98% (active) | 1% | 4 | 98% (active) | inactive | inactive | inactive | inactive
CCOc1cc(C)ccc1C1CCN(CCN2CCC(CNC(=O)c3ccc(-c4ccc(C(F)(F)F)cc4)cc3)CC2)CC1 | 89% (active) | 53% (active) | -2 | 98% (active) | inactive | inactive | inactive | inactive
Cc1cc(C(=O)NC2CCN(CC3(c4ccccc4)CCCCC3)CC2)on1 | 95% (active) | -3% | -3 | 97% (active) | inactive | inactive | inactive | inactive
O=C(NC1CCN(Cc2ccccc2)CC1)c1cc(-c2ccncc2)c(-c2ccc(Cl)c(O)c2)o1 | 86% (active) | 9% | 1 | 100% (active) | inactive | inactive | inactive | inactive
Oc1ccc2c(c1NCC1CCCCC1)CCCC2 | 99% (active) | 11% | 0 | 99% (active) | inactive | inactive | inactive | inactive
CON(CCCN(C)C)C(=N)N | -4% | 3% | 1 | 92% (active) | inactive | inactive | inactive | inactive
CC(C)c1sc(N2CCN(C)CC2)nc1C(=O)NCCc1ccc(Cl)c(Cl)c1 | 79% (active) | 10% | -2 | 98% (active) | inactive | inactive | inactive | inactive
CC(C)CCN1CCC(Oc2ccc(NC(=O)c3cccs3)cc2Cl)C1 (stereo not given) | 93% (active) | 17% | 2 | 94% (active) | inactive | inactive | inactive | inactive
COc1ccc(CC2(c3ccc(F)cc3)N=C(N)N(CCCc3ccc(F)c(F)c3)C2=O)cc1 (stereo not given) | 98% (active) | 42% | 5 | 98% (active) | inactive | inactive | inactive | inactive
Cc1[nH]c(C)c([N+](=O)[O-])c(=O)c1-c1ccc(Oc2ccc(OC(F)(F)F)cc2)cc1 | 97% (active) | -2% | -2 | 97% (active) | inactive | inactive | inactive | inactive
O=[N+]([O-])c1cccc(CNCC2CCN(Cc3ccc4ccccc4c3)CC2)c1 | 42% | 18% | 4 | 100% (active) | inactive | inactive | inactive | inactive
CCCCCN1CCC(NC(=O)c2ccc(C(=O)Nc3ccc(C(C)C)cc3)cc2)CC1 | 9% | 41% | -4 | 98% (active) | inactive | inactive | inactive | inactive
COc1ccc2nc(C)cc(Nc3ccc(Oc4ccc(Cl)cc4)c(Cl)c3)c2c1 | 100% (active) | 48% | -2 | 101% (active) | inactive | inactive | inactive | inactive
Clc1ccc(CNc2ccnc(NCc3ccc4c(c3)OCCCO4)n2)c(Cl)c1 | 20% | 50% (active) | -2 | 94% (active) | inactive | inactive | inactive | inactive
S=C(NCCCCCN1CCC(c2c[nH]c3ccccc23)CC1)Nc1cccc(I)c1 | 14% | 69% (active) | -3 | 99% (active) | inactive | inactive | inactive | inactive
CCOC(=O)c1c(CN2CCCC2)n(-c2ccccc2)c2cc(Br)c(O)cc12 | 53% (active) | -2% | -2 | 83% (active) | inactive | inactive | inactive | inactive
CN1CCN(CCCN(Cc2cccc(-c3cccc(CNC4CCCC4)c3)c2)C(=O)CCC2CCCC2)CC1 | 96% (active) | 35% | -3 | 100% (active) | inactive | inactive | inactive | inactive
COc1cc(CCCOc2c(N)nc(N)nc2N)cc(OC)c1OC | 0% | 8% | 2 | 88% (active) | inactive | inactive | inactive | inactive
COc1ccc(-c2c3c(=O)n(C)c(=O)n(C)c3c3nnc4ccccc4n23)cc1 | 86% (active) | -7% | -2 | 96% (active) | inactive | inactive | inactive | inactive
CCCCCCN1CCCN(Cc2cccc(C(=O)Nc3ccc(C(C)(C)C)cc3)c2)CC1 | 23% | 41% | 0 | 93% (active) | inactive | inactive | inactive | inactive
